Results: PubChem BioAssay
“And” between values parts separate entries of the source, which are not always exact repeats. Identical values can stand only once. Results filed as inconclusive are left out. For part of these data: Results with a measured potency or affinity are listed apart. The source made the active and inactive calls.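 How the source made its calls, unless noted: active means thallium flux through the channel raised or lowered by more than 3 SD from vehicle-only wells, actives on both sides; inactive means the rest.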

Assays:
[1] = rescue of polyQ-huntingtin neuronal dysfunction in worms, whole organism, C. elegans mechanosensory neurons, N-terminal huntingtin (AID 1599); conditions: touch response, stronger effect = higher value
[2] = growth inhibition of DIPG glioma cells, dose response, cell-based, JHH-DIPG-1, MIPE4.0, CellTiter-Glo, qHTS (AID 1347062; cut-off not given, nearly all actives have AC50 up to about 27 µM;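 on AC50: cells exposed to compound for two days before readout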); conditions: JHH-DIPG-1 viability, CellTiter-Glo ATP luminescence
[3] = SU-DIPG-XXV glioma cell viability, MIPE5.0 library, qHTS (AID 1347068; cut-off not given, nearly all actives have IC50 up to about 30 µM;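 on IC50: cells exposed to compound for 48 hours before viability readout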)
[4] = sensitizers of A549 cells to miR-34 induction, primary screen, imaging, A549 dox-inducible miR-34, nuclei and caspase counts (AID 1347080;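 active means compounds whose cell count with miR-34 switched on is under 0.7 times the count with it off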); conditions: A549 miR-34 inducible, Hoechst nuclei count, 48 h
[5] = hESC survival regulators, cell-based (AID 493140; call rule not given here;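 further: cells exposed to compounds for four days before counting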); conditions: human embryonic stem cell survival screen; stronger effect = higher value
[6] = modulation of C. elegans fzo-1 (AID 1259413; call rule not given here;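 further: fzo-1 mutant C. elegans worms in liquid wells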); conditions: C. elegans fzo-1 modulator screen, mean read-out; stronger effect = higher value
[7] = phospholipid biosynthesis inhibitors in animal cells, primary screen, cell-based, LOPAC library, screen 4 (AID 1347384; call rule not given here); conditions: phospholipid biosynthesis inhibition screen, at 10 µM
F380Y = experiment: modulators of BK channel variants, profiling panel, selectivity assay, cell-based, U2OS BacMam, thallium flux, beta subunits (AID 1259406); conditions: at 30 µM;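 further: initial slope of Thallos dye fluorescence rise after thallium is added; log ratio against the mean of 0.3% DMSO vehicle wells on the same plate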
F380Y/beta1 = experiment: as above; conditions: at 30 µM
F380Y/beta2Delta = experiment: as above; conditions: at 30 µM
F380Y/beta4 = experiment: as above; conditions: at 30 µM
[8] = target: Calcium-activated potassium channel subunit alpha-1 (Homo sapiens) + Leucine-rich repeat-containing protein 26 (Homo sapiens) (UniProt Q12791+Q2I0M4); experiment: as above; conditions: F380Y/Slo1WT/gamma1, at 30 µM
Calcium-activated potassium channel subunit alpha-1 (Homo sapiens) + Leucine-rich repeat-containing protein 26 (Homo sapiens), sequence (Q2I0M4 whole entry, looked up, one chain of several): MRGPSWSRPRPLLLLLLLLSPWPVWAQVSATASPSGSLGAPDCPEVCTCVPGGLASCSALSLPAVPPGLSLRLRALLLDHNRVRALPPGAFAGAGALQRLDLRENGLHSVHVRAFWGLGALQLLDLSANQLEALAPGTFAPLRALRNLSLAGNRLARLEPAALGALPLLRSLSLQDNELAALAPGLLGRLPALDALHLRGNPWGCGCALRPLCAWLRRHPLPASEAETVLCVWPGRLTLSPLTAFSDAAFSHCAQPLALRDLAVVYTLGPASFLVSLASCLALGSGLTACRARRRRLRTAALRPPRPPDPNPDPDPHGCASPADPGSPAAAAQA

R275C = experiment: as above; conditions: at 30 µM
R275C/beta1 = experiment: as above; conditions: at 30 µM
R275C/beta2Delta = experiment: as above; conditions: at 30 µM
R275C/beta4 = experiment: as above; conditions: at 30 µM
R275C/Slo1WT/beta2 = experiment: as above; conditions: at 30 µM
[9] = LFS_MB_P medulloblastoma growth inhibition, cell-based, chromothripsis tumors, cisplatin or BGB combos (AID 1671449; in the data active means inhibition above about 80%;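 further: cells exposed for 96 hours; 0% = vehicle DMSO and 100% = killing by high DMSO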); conditions: LFS_MB_P medulloblastoma cells
[10] = HDN33 neuroblastoma growth inhibition, cell-based, chromothripsis tumors, cisplatin or BGB combos (AID 1671450; in the data active means inhibition above about 80%;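 further: cells exposed to compound for four days; 0% = vehicle DMSO and 100% = cell killing by high DMSO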); conditions: HDN33 neuroblastoma cells, stronger effect = higher value
[11] = HTB85 osteosarcoma cell growth inhibition, synergistic combos for chromothripsis tumors, BGB or cisplatin IC20 combos (AID 1671453; in the data active means inhibition above about 80%;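 further: cells exposed for 96 hours before readout; 0% = vehicle DMSO and 100% = high DMSO killing control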); conditions: HTB85 osteosarcoma cells, drug combinations, stronger effect = higher value
[12] = stronger effect = lower value, cell number ratio, induced over uninduced
[13] = measured here: relative caspase fold change +Dox/-Dox
[14] = measured here: total cells with miR-34 induction, stronger effect = lower value
[15] = measured here: total cells without miR-34 induction

Compound: CCN(CCO)CCCC(C)Nc1ccnc2cc(Cl)ccc12 (centres undefined)
- rescue above control [1]: -3.82
- outcome [2]: inactive
- outcome [3]: inactive
- fold change [4, 12]: 0.835 (inactive)
- fold change [4, 13]: 5.27
- cell count [4, 14]: 11300
- cell count [4, 15]: 13500

Compound: CCC1(c2ccccc2)C(=O)NCNC1=O
- rescue above control [1]: -6.81
- survival [5]: 5.92 (inactive)
- mean signal [6]: 235 (inactive)
- AC50 [2]: 8330 nM (active)
- outcome [3]: inactive
- outcome [7]: inactive
- log fold change Tl+ flux (F380Y): -0.0227 (inactive)
- log fold change Tl+ flux (F380Y/beta1): 0.00204 (inactive)
- log fold change Tl+ flux (F380Y/beta2Delta): -0.0144 (inactive)
- log fold change Tl+ flux (F380Y/beta4): 0.00245 (inactive)
- log fold change Tl+ flux [8]: 0.023 (inactive)
- log fold change Tl+ flux (R275C): -0.0184 (inactive)
- log fold change Tl+ flux (R275C/beta1): -0.0109 (inactive)
- log fold change Tl+ flux (R275C/beta2Delta): -0.0215 (inactive)
- log fold change Tl+ flux (R275C/beta4): 0.0127 (inactive)
- log fold change Tl+ flux (R275C/Slo1WT/beta2): -0.0237 (inactive)

Compound: Clc1cccc(Cl)c1NC1=NCCN1
- rescue above control [1]: 13.6
- survival [5]: 20.8 (inactive)
- mean signal [6]: 231 (inactive)
- outcome [2]: inactive
- outcome [7]: inactive
- log fold change Tl+ flux (F380Y): 0.0065 (inactive)
- log fold change Tl+ flux (F380Y/beta1): 0.0554 (inactive)
- log fold change Tl+ flux (F380Y/beta2Delta): 0.0431 (inactive)
- log fold change Tl+ flux (F380Y/beta4): -0.00138 (inactive)
- log fold change Tl+ flux [8]: 0.0127 (inactive)
- log fold change Tl+ flux (R275C): -0.0635 (inactive)
- log fold change Tl+ flux (R275C/beta1): 0.000941 (inactive)
- log fold change Tl+ flux (R275C/beta2Delta): -0.00732 (inactive)
- log fold change Tl+ flux (R275C/beta4): 0.0373 (inactive)
- log fold change Tl+ flux (R275C/Slo1WT/beta2): 0.0101 (inactive)

Compound: CC[C@H]1CN2CCc3cc(OC)c(OC)cc3[C@@H]2C[C@@H]1C[C@H]1NCCc2cc(OC)c(OC)cc21
- AC50 [2]: 1320 nM (active)
- IC50 [3]: 742 nM (active)
- fold change [4, 12]: 1.04 (inactive) and 0.853 (inactive)
- fold change [4, 13]: 1.32 and 1.38
- cell count [4, 14]: 1340 and 1650
- cell count [4, 15]: 1300 and 1930
- outcome [7]: inactive

Compound: CCN(CC)CCCC(C)Nc1ccnc2cc(Cl)ccc12 (centres undefined)
- rescue above control [1]: 4.09
- survival [5]: 6.67 (inactive)
- outcome [3]: inactive
- outcome [7]: inactive

Compound: CCCCCN=C(N)N/N=C/c1c[nH]c2ccc(OC)cc12
- mean signal [6]: 250 (inactive)
- outcome [3]: inactive

Compound: CC(C)NCC(O)c1ccc(O)c(O)c1 (centres undefined)
- rescue above control [1]: 7.5
- survival [5]: 4.58 (inactive) and 3.08 (inactive)
- mean signal [6]: 227 (inactive)
- AC50 [2]: 1480 nM (active)
- outcome [3]: inactive
- outcome [7]: inactive
- log fold change Tl+ flux (F380Y): 0.0351 (inactive)
- log fold change Tl+ flux (F380Y/beta1): 0.0171 (inactive)
- log fold change Tl+ flux (F380Y/beta2Delta): 0.061 (inactive)
- log fold change Tl+ flux (F380Y/beta4): 0.0647 (inactive)
- log fold change Tl+ flux [8]: -0.00786 (inactive)
- log fold change Tl+ flux (R275C): 0.0272 (inactive)
- log fold change Tl+ flux (R275C/beta1): -0.0419 (inactive)
- log fold change Tl+ flux (R275C/beta2Delta): 0.00121 (inactive)
- log fold change Tl+ flux (R275C/beta4): 0.0195 (inactive)
- log fold change Tl+ flux (R275C/Slo1WT/beta2): -0.00526 (inactive)

Compound: CCC(C)(C)C(=O)O[C@H]1C[C@@H](C)C=C2C=C[C@H](C)[C@H](CC[C@@H]3C[C@@H](O)CC(=O)O3)[C@H]21
- survival [5]: 1.17 (inactive)
- mean signal [6]: 230 (inactive)
- outcome [3]: inactive
- log fold change Tl+ flux (F380Y): 0.085 (inactive)
- log fold change Tl+ flux (F380Y/beta1): 0.0381 (inactive)
- log fold change Tl+ flux (F380Y/beta2Delta): 0.0908 (active)
- log fold change Tl+ flux (F380Y/beta4): -0.0747 (inactive)
- log fold change Tl+ flux [8]: 0.0806 (active)
- log fold change Tl+ flux (R275C): 0.0702 (inactive)
- log fold change Tl+ flux (R275C/beta1): 0.116 (active)
- log fold change Tl+ flux (R275C/beta2Delta): 0.0611 (inactive)
- log fold change Tl+ flux (R275C/beta4): 0.067 (inactive)
- log fold change Tl+ flux (R275C/Slo1WT/beta2): -0.0513 (inactive)

Compound: Nc1nc2c(ncn2COCCO)c(=O)[nH]1
- rescue above control [1]: 0.24
- survival [5]: 18.2 (inactive)
- mean signal [6]: 281 (inactive)
- outcome [2]: inactive
- outcome [3]: inactive
- outcome [7]: inactive
- inhibition ([9]; at 0.5 µM, stronger effect = higher value): -27.5% (inactive) and -23.8% (inactive)
- inhibition ([9]; measured here: combination with BGB IC20, at 0.005 µM): -0.211% and -20%
- inhibition ([9]; measured here: combination with BGB IC40, at 0.005 µM): -37.2% and -37.3%
- inhibition ([9]; measured here: combination with BGB IC40, at 0.05 µM): -22.3% and -50.5%
- inhibition ([9]; measured here: combination with cisplatin, at 0.5 µM, stronger effect = higher value): -35.1% and -39.9%
- inhibition ([9]; measured here: combination with cisplatin, at 5 µM, stronger effect = higher value): -19.1% and -38.4%
- inhibition ([10]; BGB combo, at 5 µM): -39.6% and -25.3%
- inhibition ([10]; at 0.5 µM): -44.3% (inactive) and -13.8% (inactive)
- inhibition ([10]; cisplatin combo, at 5 µM): -30.4% and 3.02%
- inhibition ([10]; measured here: with BGB IC20 combination, at 0.5 µM): -44% and -16%
- inhibition ([10]; measured here: with cisplatin IC20 combination, at 0.5 µM): -44.9% and -2.15%
- inhibition ([10]; single agent, at 5 µM): -49.5% and 10.3%
- inhibition ([11]; at 0.5 µM): -30.1% (inactive) and -6.85% (inactive)
- inhibition ([11]; measured here: with BGB IC20, at 0.5 µM): -40.8% and -11.5%
- inhibition ([11]; measured here: with BGB IC20, at 5 µM): -33.7% and -9.07%
- inhibition ([11]; measured here: with cisplatin IC20, at 0.5 µM): -27.1% and -11.3%
- inhibition ([11]; measured here: with cisplatin IC20, at 5 µM): -43.1% and -41.4%
- inhibition ([11]; single agent, at 5 µM): -42.6% and 2.37%
- log fold change Tl+ flux (F380Y): 0.00551 (inactive)
- log fold change Tl+ flux (F380Y/beta1): -0.0568 (inactive)
- log fold change Tl+ flux (F380Y/beta2Delta): 0.0127 (inactive)
- log fold change Tl+ flux (F380Y/beta4): -0.0606 (inactive)
- log fold change Tl+ flux [8]: -0.0276 (inactive)
- log fold change Tl+ flux (R275C): -0.024 (inactive)
- log fold change Tl+ flux (R275C/beta1): -0.0244 (inactive)
- log fold change Tl+ flux (R275C/beta2Delta): -0.00892 (inactive)
- log fold change Tl+ flux (R275C/beta4): 0.0324 (inactive)
- log fold change Tl+ flux (R275C/Slo1WT/beta2): 0.0456 (inactive)
